GPT2 inhibitor: inhibitors of human GPT2 alanine aminotransferase; Q8TD30; Recombinant GPT2, coupled pyruvate oxidase/HRP Amplex Red fluorescence; Potency, µM (titrated, usually from 57.7 µM), for inactives: top-dose activity change, negative = inhibition, most hits filed as inhibitors; hit rate 0.25% among 100,000; further: on the % scale 0 is the no-effect control and ±100 the full control effect; nearly all actives have a fitted effect of over 60% in size
Target sequence (Q8TD30 whole entry, looked up): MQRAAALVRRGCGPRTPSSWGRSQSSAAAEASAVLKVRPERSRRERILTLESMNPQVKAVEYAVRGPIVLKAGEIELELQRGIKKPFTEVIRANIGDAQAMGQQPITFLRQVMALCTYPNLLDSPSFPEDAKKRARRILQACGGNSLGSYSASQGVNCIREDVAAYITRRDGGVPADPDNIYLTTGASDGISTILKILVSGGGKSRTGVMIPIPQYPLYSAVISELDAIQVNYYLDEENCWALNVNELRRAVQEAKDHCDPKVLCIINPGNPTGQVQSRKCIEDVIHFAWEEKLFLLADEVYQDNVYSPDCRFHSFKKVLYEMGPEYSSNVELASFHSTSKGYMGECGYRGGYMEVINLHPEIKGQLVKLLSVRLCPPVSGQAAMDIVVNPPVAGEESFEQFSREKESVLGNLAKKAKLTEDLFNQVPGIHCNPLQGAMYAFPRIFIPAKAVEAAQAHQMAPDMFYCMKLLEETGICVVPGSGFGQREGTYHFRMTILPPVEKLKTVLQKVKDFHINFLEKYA
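Recombinant GPT2 (10ng/uL) with 250uM a-KG and 2mM L-alanine, 30 min at room temperature, in HEPES pH 7.5 buffer. Pyruvate detected by pyruvate oxidase/HRP/Amplex Red fluorescence after 30 min in the dark; AOA (50uM) as positive control.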
Luciferase inh: Photinus pyralis luciferase inhibition. P08659. purified P. pyralis luciferase, luminescence, biochemical. Potency, µM (series often up to 115 µM), hits mostly inhibitors. hit rate 2.5% among 76,000. AID 1347043; further: on the % scale 0 is the no-effect control and ±100 the full control effect; nearly all actives have a fitted effect of over 65% in size
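Luminescence read by CCD imaging after purified firefly luciferase (10nM final) was added to substrate buffer holding 10uM D-luciferin and 10uM ATP, pH 7.5, pre-dosed with compound.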
NIH3T3 tox: NIH 3T3 cell cytotoxicity; NIH 3T3 viability, CellTiter-Glo ATP luminescence, 48-72 h; Potency, µM (series often up to 96.7 µM), without a hit: at the highest dose activity change, negative = cytotoxicity, actives largely listed as inhibitors; hit rate 4.3% among 94,000; AID 1345082; further: on the % scale 0 is the no-effect control and ±100 the full control effect; nearly all actives have a fitted effect of over 55% in size
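Viability of NIH 3T3 cells after 48 or 72 hr compound treatment at 37 °C was assessed by CellTiter-Glo, with luminescence imaged following a 10 min room-temperature step.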
HEK cytotox: kills HEK 293 cells | hit rate 6.6% among 94,000 | Potency, µM (titrated, usually from 115 µM), for inactives: at the top dose activity change, negative = cytotoxicity, most hits filed as inhibitors | HEK 293 viability, ATP luminescence (CellTiter-Glo), 48-72 h | AID 1345083; further: on the % scale 0 is the no-effect control and ±100 the full control effect; nearly all actives have a fitted effect of over 60% in size
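HEK 293 cells at 250 cells/well were exposed to compounds by pintool transfer for 48 or 72 hr at 37 degree Celsius, 5% CO2. Viability was read as ATP-coupled luminescence with CellTiter-Glo after 10 min at room temperature.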
NPR1 antag: human Npr1 receptor antagonism | Potency, µM (top dose mostly 46.3 µM), for inactives: at the highest dose activity change, negative = inhibition, most hits filed as inhibitors | P16066 | AID 1347048 | HEK293 hNpr1 GloSensor cGMP, ANP-stimulated luminescence | hit rate 1.6% among 76,000; calls by dose curve; further: on the % scale 0 is the no-effect control and ±100 the full control effect; nearly all actives have a fitted effect of over 60% in size
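Compound pre-incubated 30 min at room temperature on GloSensor-loaded HEK293 cells stably carrying hNpr1 and the pGS-40F cGMP biosensor. Stimulation uses hNppA at 0.1 nM final; luminescence is taken at baseline and 20 min post-agonist.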
NPR1 antag cnf: confirmation of human Npr1 natriuretic peptide receptor antagonists; HEK293 hNpr1 cGMP GloSensor luminescence, ANP-stimulated; AID 1347044; hit rate 76% among 1,400; shares compounds with NPR1 antag; Potency, µM (titrated, usually from 57.6 µM), without a hit: at the top dose activity change, negative = inhibition, hits mostly inhibitors; calls by dose curve; further: nearly all actives have a fitted effect of over 70% in size
Npr2 selectivity: antagonizes human Npr2, subtype selectivity check; hit rate 67% among 1,400; AID 1347046; Potency, µM (doses to about 57.6 µM), without a hit: at the highest dose activity change, negative = inhibition, actives largely listed as inhibitors; shares compounds with NPR1 antag; HEK293 hNpr2 GloSensor cGMP luminescence, CNP-stimulated; calls by dose curve; further: nearly all actives have a fitted effect of over 70% in size
FLuc counter: inhibits firefly luciferase, false Npr1 antagonist flag; shares compounds with NPR1 antag; purified FLuc enzyme, luminescence, Km substrate; Potency, µM (doses to about 57.6 µM), inactives show at the highest dose activity change, negative = inhibition, most hits filed as inhibitors; AID 1347047; hit rate 0.7% among 1,400; further: 0% is about no effect
GloSensor ctrl: reduces cGMP signal in GloSensor control cells; shares compounds with NPR1 antag; HEK293 GloSensor cGMP, SNP-stimulated, luminescence; Potency, µM (titrated, usually from 57.6 µM), inactives show at the highest dose activity change, negative = inhibition, usual class: inhibitors; hit rate 69% among 1,400; AID 1347051; calls by dose curve; further: on the % scale 0 is the no-effect control and ±100 the full control effect; nearly all actives have a fitted effect of over 70% in size
Numbers without * were called inactive; i = inactive; ? = inconclusive; . = no result shown; [ ] = remark or other dose. Hits are enriched below; roughly 10% of the tested compounds scored in any of these assays. Unless noted, the call rests on the fitted dose curve; in most records, active means well fitted curve in the direction sought with a large enough effect; inconclusive means small, poorly fitted or top-dose-only effect, or another doubt; inactive means no such curve, though single readings can be large; an effect the other way counts as inactive or inconclusive. Potency means the concentration at half of the fitted maximal effect.

SMILES	GPT2 inhibitor	Luciferase inh	NIH3T3 tox	HEK cytotox	NPR1 antag	NPR1 antag cnf	Npr2 selectivity	FLuc counter	GloSensor ctrl
Cc1nn(-c2ccccc2)c2c1C(C1CC1)N(C1CCN(C(=O)c3cccc(C(F)(F)F)c3)C1)C2=O (centres undefined)	.	.	-27%	-31%	.	.	.	.	.
O=C(c1ccc(-n2ccnc2)cc1)N1CCC(c2[nH]ncc2-c2ccccc2)CC1	0%	i	?	-22%	11µM*	22µM*	22µM*	16%	5%
N#Cc1ccc(CN2CCC(c3nc4ccncc4[nH]3)C2)cc1 (centres undefined)	-2%	i	?	?	-5%[70.6 µM]	.	.	.	.
O=C(CN1C(=O)NC(c2ccc(Cl)cc2)C2=C1COC2=O)Nc1cccc(C(F)(F)F)c1 (centres undefined)	i	i	?	?	?	?	?	-19%	?
Cc1ccc(OCCC2CCN(C(=O)CCCC(=O)n3nc(C)c4ccccc43)C2)cc1 (centres undefined)	i	i	?	40µM*	10µM*	11µM*	14µM*	0%	11µM*
CC(C)c1ccc(CN2CCC3(CC2)OCCN(c2ccc(F)cc2)C3=O)cc1	2%[88.5 µM]	i	?	?	22µM*	35µM*	31µM*	-2%[86.2 µM]	35µM*
CN1CCC(NC(=O)C2(C)CN(C)Cc3ccc(Nc4ccccc4)nc32)CC1 (centres undefined)	i	i	?	?	1%[70.6 µM]	.	.	.	.
COc1ccc(C(=O)N2CCn3c(nn(-c4ccc(Cl)cc4)c3=O)C2)cc1	-14%	.	-20%	-11%	.	?	22µM*	0%	27µM*
O=C(c1cc(F)ccc1F)N1CCC2(CC1)N=C(c1ccc(Cl)cc1)NO2	i	i	?	?	16µM*	24µM*	22µM*	-3%	24µM*
O=C(Cc1ccc2c(c1)OCO2)N1CCNc2cnc(Nc3cccc(F)c3)nc2C1	2%[88.5 µM]	i	?	?	40µM*	35µM*	35µM*	6%[86.2 µM]	35µM*
O=C(NC1CCCN(c2cc(-c3ccccc3)[nH]n2)C1)c1cc(Cl)ccc1F (centres undefined)	-8%	i	?	?	-20%	.	.	.	.
CCn1cnnc1CC1CCN(C(=O)Nc2ccccc2)C1 (centres undefined)	i	i	-5%	4%	0%	.	.	.	.
COc1ccc(CNC(=O)[C@@H]2CCC[C@@H](NCc3cccnc3)CN(C)C(=O)C2)cc1	i	i	-3%[138 µM]	-1%[172 µM]	1%[70.6 µM]	.	.	.	.
Cc1ccc(NC(=O)C2CCN(c3cc(C(F)(F)F)ncn3)CC2)c(C)c1	i	i	-17%	?	?	.	.	.	.
CCOc1ccc(C(=O)N2CCC(n3cc(-c4nc(-c5ccccc5)no4)nn3)CC2)cc1	i	?	-23%	?	-25%	.	.	.	.
O=C(NC1CCN(c2cc(-c3ccccc3)[nH]n2)CC1)c1cc(Cl)ccc1F	i	i	?	?	-21%	-22%	-23%	2%	-19%
CCCN(CC1CCOC1)S(=O)(=O)c1cccc(C)c1 (centres undefined)	i	i	-3%	?	3%	.	.	.	.
c1cncc(COc2cc3c(cn2)NCCN(Cc2ccc4[nH]ccc4c2)C3)c1	i	i	?	?	8.9µM*	20µM*	22µM*	1%[86.2 µM]	20µM*
CN(C)c1cccc(C(=O)N2CCNc3cnc(Nc4cccc(C(F)(F)F)c4)nc3C2)c1	1%	i	?	?	16µM*	22µM*	24µM*	-6%	19µM*
CCOc1ccc(C(=O)N2CCCN(c3cc(-c4ccc(Cl)cc4)[nH]n3)CC2)cc1	i	i	?	40µM*	?	19µM*	22µM*	4%	17µM*
CN(C)C(=O)N1C2CCC1CN(c1ccc(C(F)(F)F)cc1)C2	-2%	.	?	?	.	24µM*	19µM*	1%	15µM*
CC(C)c1noc(-c2cn(C3CCCN(C(=O)c4cccc5[nH]ccc45)C3)nn2)n1 (centres undefined)	i	i	?	?	13µM*	27µM*	?	-18%	22µM*
COc1ccccc1CNC(=O)C1CCc2ncc(-c3ccsc3)n2C1 (centres undefined)	-7%	i	-14%	?	-21%	?	-28%	0%	12%
Cc1cc2nc3n(c(=O)c2n1CC(=O)Nc1ccc(F)c(Cl)c1)CCCCC3	i	i	-14%	?	-1%	.	.	.	.
COc1cccc(C(=O)N2CCCN(c3cc(-c4ccc(C)c(C)c4)[nH]n3)CC2)c1OC	-10%	i	?	40µM*	10µM*	24µM*	22µM*	-11%	24µM*
SMILES	GPT2 inhibitor	Luciferase inh	NIH3T3 tox	HEK cytotox	NPR1 antag	NPR1 antag cnf	Npr2 selectivity	FLuc counter	GloSensor ctrl
COc1ccc(C(=O)Nc2ccc(-c3noc([C@@H]4CCCN4Cc4ccc(F)c(F)c4)n3)cn2)cc1	-7%	i	?	?	10µM*	7.7µM*	9.7µM*	-16%	8.6µM*
CC(C)CCNC(=O)c1ccc2c(c1)CC(=O)N2Cc1ccc(F)cc1	-5%	i	?	?	0%	.	.	.	.
O=C(Cc1cccc(F)c1)N1CCC2(CC1)NC(=O)N(c1ccccc1Cl)N2	?	i	?	?	4%	.	.	.	.
Cc1cc(C)c(CNC(=O)c2cc(-c3ccccc3)cc3c2OCCN3C)c(=O)[nH]1	5%[88.5 µM]	i	?	?	-14%[70.6 µM]	.	.	.	.
COCc1nc(-c2ccc(OC3CN(S(=O)(=O)c4ccccc4C)C3)cc2)no1	-19%	i	?	14µM*	11µM*	12µM*	19µM*	1%	15µM*
COCc1nc(-c2ccc(OC3CN(C(=O)NC(C)C)C3)cc2)no1	i	i	-22%	?	13µM*	24µM*	24µM*	-2%	24µM*
